Screening data: PubChem, several laboratories
TROY NFkB inh – TROY signaling inhibition | AID 1347056 | actives 0.98% (n = 360,000) | inhibition, % at 10 µM | Q293 LMP1-TROYcd NF-kB luciferase reporter, 4 h;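 active means compounds whose plate-normalised and pattern-corrected inhibition of the luciferase reporter signal at the single screening dose is 50% or more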
EBV LMP1 NFkB – inhibitors of Epstein-Barr LMP1-induced NF-kappaB reporter; LMP1-induced NF-kappaB luciferase reporter cells, luminescence; inhibition, % at 12.5 µM; actives 0.69% (n = 350,000); AID 504558; in the data active means inhibition above about 41%; inconclusive means no clear call, values can overlap the other calls;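 further: 0% = neutral control wells and 100% = reference inhibitor control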
TRPM1 prom inh – inhibitors of MITF-driven TRPM1 promoter in melanoma cells; actives 0.83% (n = 330,000); SK-MEL-5 TRPM1 promoter luciferase, 24 h; inhibition, % at 12.5 µM; AID 488899;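 active means mean inhibition across replicates of 60% or more, whatever share of single replicates reaches that level; inconclusive means some that reach 60%, reason not given; inactive means mean inhibition across replicates below 60%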
TWEAK-Fn14 inh – TWEAK-Fn14 signaling inhibition; inhibition, % at 10 µM; TWEAK-stimulated Fn14 reporter cells, luciferase luminescence, 8 h; AID 1159606; actives 2% (n = 360,000); in the data active means inhibition above about 50%
Peg3 promoter – reduces Peg3 promoter-driven luciferase expression in HeLa; HeLa PEG-Prom luciferase reporter, luminescence, overnight; inhibition, % at 20 µM; actives 1.7% (n = 360,000);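 active means inhibition of at least 50% at 20 µM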
HIF-2a block – inhibitors of HIF-2a. 786-0 RCC cells HIF-2a reporter, luciferase luminescence, overnight. inhibition, % at 18.8 µM. actives 0.72% (n = 360,000). AID 624352;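 active means inhibition of the luminescence signal of 40% or more relative to plate controls, in a single-dose primary screen at 18.75 µM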
Numbers without * were called inactive; ? = inconclusive; / = not tested or not shown. In the library only some 4% were active in any assay of this set; here they are far more common.

SMILES	TROY NFkB inh	EBV LMP1 NFkB	TRPM1 prom inh	TWEAK-Fn14 inh	Peg3 promoter	HIF-2a block
COc1cc(/C=N\Nc2nc3ccccc3[nH]2)cc(OC)c1OC	51.2*	14.8	2.1	62.0*	-32.6	-53.5
CCOc1cc(/C=C2\C(=O)ON=C2c2ccccc2)ccc1OC	-12.4	6.9	17.8	4.9	37.6	12.2
NC(=O)c1oc2ccccc2c1NC(=O)c1ccc([N+](=O)[O-])o1	-9.3	4.2	82.6*	44.4	108.8*	15.6
C#CCOCCOCCOCCNc1nc(N2CCN(C(=O)CCCCCCCCCCNC(=O)Cn3cc(C[C@@H](C)O)nn3)CC2)nc(N2CCN(C(=O)CCCCCCCCCCNC(=O)[C@@H](CCSC)n3cc(CCO)nn3)CC2)n1	-39.3	-21.1	79.2*	60.2*	-69.8	-3.8
CC(=O)CSc1ccc(-c2nc3ccccc3[nH]2)cn1	14.5	5.9	-1.5	69.1*	-117.9	-76.9
COc1cc(CNc2ncnc3c2ncn3[C@H]2CN(Cc3ccc4c(c3)OCO4)C[C@@H](CO)O2)cc(OC)c1OC	12.6	/	/	-18.6	21.2	10.6
C=CCn1c(SC(C)C(N)=O)nc2sc(CC)cc2c1=O (stereo not given)	6.5	0.5	11.0	-14.6	13.0	5.5
CC(=O)c1cccc(NC(=O)N2CCCC2C(=O)Nc2cccc(C)c2)c1 (stereo not given)	11.9	-3.5	5.7	65.8*	0.9	17.8
CCOC(=O)N1CCN(S(=O)(=O)c2ccc(C(=O)Nc3nc4ccccc4s3)cc2)CC1	8.1	-11.8	-4.9	35.1	3.4	-0.7
COc1cc(NC(=O)CN2CCN(CC(=O)Nc3ccccc3OC)CC2)cc(OC)c1	-23.8	11.0	-2.9	8.6	10.1	19.3
Cc1noc(C)c1COC(=O)c1cccc(S(=O)(=O)N2c3ccccc3CC2C)c1 (stereo not given)	18.7	10.3	26.4	52.8*	30.0	31.2
O=C(CN1C(=O)NC2NC(=O)NC21)NC1CCCCC1 (stereo not given)	-2.8	-3.5	11.4	-10.9	13.2	10.0
CCN1CCN(C(c2cccnc2)c2c(NC(=O)c3ccco3)sc(C)c2C)CC1 (stereo not given)	10.5	-2.4	22.4	4.8	55.2*	-81.2
COc1ccc(/C=C\C(=O)NCc2ccc3c(c2)cc(C)n3C)cc1OC	-0.1	66.6*	-2.1	21.0	9.4	-1.5
CN(Cc1ccc(Cl)cc1)C(=O)COC(=O)c1ccc(-c2ccc(O)cc2)cc1	-7.0	-28.7	-5.8	0.8	-19.6	6.8
COc1ccccc1C(=O)Nc1ccnn1C1CCN(Cc2ccn[nH]2)CC1	2.5	-23.1	5.9	3.2	9.4	6.3
COC(=O)C(NC(=O)c1ccccc1)c1ccccc1 (stereo not given)	-12.2	-0.4	-2.1	-12.3	1.6	2.1
Cc1ccc(S(=O)(=O)NCC2CCC(C(=O)NCCCN3CCCC3=O)CC2)cc1 (stereo not given)	-3.7	3.6	-5.7	3.0	12.9	-2.1
CC(=O)c1sc(NC(=O)CCN2C(=O)c3ccccc3C2=O)nc1C	-3.0	1.4	-16.2	-2.2	-8.2	9.2
COc1ccc(-c2cncnc2-c2ccc(OC)cc2O)cc1	41.1	21.6	-6.3	69.2*	7.6	19.1
COc1ccc(Nc2oc(COc3ccc(OC)cc3)nc2C#N)cc1	9.1	32.9	24.1	85.7*	47.6	34.3
O=C(N/N=C/c1ccccn1)c1[nH]c2ccc([N+](=O)[O-])cc2c1-c1ccccc1	54.3*	7.1	9.5	16.5	54.6*	-9.8
O=C(CNC(=O)c1cccc(F)c1)N/N=C/c1cc(Br)ccc1OC(=O)/C=C/c1ccco1	11.2	12.6	67.2*	10.0	31.0	-11.2
Cc1ccc(S(=O)(=O)n2ccc3c(OCCOCCNCc4ccc(F)cc4)cccc32)cc1	46.0	6.4	32.5	-7.4	95.6*	24.6
C#CCOCCOCCOCCNc1nc(N2CCN(C(=O)CCCCCCCCCCNC(=O)[C@H](CCCCN)n3cc(C[C@@H](C)CC)nn3)CC2)nc(N2CCN(C(=O)CCCCCCCCCCNC(=O)[C@H](CCCN=C(N)N)n3cc(C[C@@H](C)CC)nn3)CC2)n1	40.8	6.4	103.9*	60.4*	101.3*	41.0*
SMILES	TROY NFkB inh	EBV LMP1 NFkB	TRPM1 prom inh	TWEAK-Fn14 inh	Peg3 promoter	HIF-2a block
CC1=CC(C)(C)Nc2ccc(C)cc21	-15.1	4.3	-8.1	4.7	6.5	6.3
CCOc1ccc(NC(=O)c2cnccn2)cc1	3.4	19.8	-23.4	45.4	-44.1	-79.2
O=C(NCCCN1CCCC1)c1[nH]c(C(F)(F)F)nc1-c1ccccc1	-1.2	/	/	5.7	4.5	13.8
CC1CN(c2nc3ccccn3c(=O)c2/C=C(\C#N)C(N)=O)CC(C)O1 (stereo not given)	-22.3	-8.1	-5.8	90.5*	2.6	5.5
O=C(c1ccccc1)c1cccc[n+]1[O-]	12.9	-15.1	-7.0	-0.9	27.1	14.4
COc1cccc(C(=O)CC(=O)C(=O)Nc2ccc(C)cc2Cl)c1	35.6	46.4*	-4.2	91.2*	-2.8	8.5
NCC(O)COCCC12CC3CC(CC(C3)C1)C2 (stereo not given)	1.0	2.7	4.0	5.6	-1.0	11.1
Cc1ccc(NC(=O)C2C3C=CC4(O3)C2C(=O)N(CCN2CCOCC2)C4C(=O)NC2CCCCC2)cc1C (stereo not given)	-3.1	-0.4	-2.6	88.4*	-9.0	-0.8
CCOC(=O)c1c(C)[nH]c(C)c1C(=O)CSc1nc2ccccc2c(=O)n1-c1ccc(CC)cc1	14.5	20.1	12.4	50.4*	44.2	-10.8
CCOc1ccc(N2CC(C(=O)Nc3ccc4c(c3)OCCO4)CC2=O)cc1 (stereo not given)	60.7*	7.3	3.1	77.8*	39.5	14.6
Cc1nc(-c2cccc(NC(=O)c3ccc(-n4nccc4C)cc3)c2)cs1	59.9*	4.1	-47.2	73.5*	-59.0	-182.4
Cc1ccc(Cc2cnc(NC(=O)c3ccco3)s2)cc1	34.7	-10.2	-38.2	57.8*	-99.2	-97.2
CC(=O)Nc1cccc(-c2cc(NC(C)=O)c3ncc(-c4ccc(F)cc4)n3c2)c1	90.6*	/	/	100.2*	30.9	-12.9
CCC(C)NS(=O)(=O)c1ccc(S(=O)(=O)N(CCc2ccc(OC)c(OC)c2)Cc2cccs2)cc1 (stereo not given)	30.6	13.5	15.7	55.5*	19.5	13.1
O=C(Nc1cccc2c1CCCC2)c1cc(C2CCCCN2C(=O)CCCc2ccccc2)on1 (stereo not given)	4.0	/	/	21.9	4.5	11.4
CCc1ccc2[nH]c(=O)c(C(c3nnnn3CCOC)N3CCN(c4ccccc4F)CC3)cc2c1 (stereo not given)	53.1*	-8.0	2.1	49.7	-0.8	-36.8
COc1ccc(CC(N)c2csc(NC(=O)C(c3ccccc3)c3ccccc3)n2)cc1 (stereo not given)	11.1	/	/	1.4	98.3*	-8.3
O=C(Cc1ccccc1)NCC(=O)N1CCN(c2ccccc2)CC1	12.3	0.6	4.0	-3.2	7.8	9.7
O=C(Nc1ccc(Cl)c(-c2nc3ccccc3[nH]2)c1)c1ccc2c(c1)OCO2	-57.5	-6.6	0.5	-10.2	-11.9	-50.9
O=C(c1[nH]c(C(F)(F)F)nc1-c1ccccc1)N1CCN(c2c(Cl)cncc2Cl)CC1	19.9	/	/	45.5	12.4	-1.4
Cc1ccc(C(=O)N2CCOCC2)cc1S(=O)(=O)N1CCCCC1	2.5	-6.3	0.6	9.7	-3.9	8.4
CC(=O)NC12CC3CC(C1)CC(C(=O)Oc1ccc(N(C)S(=O)(=O)c4cc(C)ccc4C)cc1)(C3)C2	36.9	-6.3	6.7	-4.4	9.5	8.6
CCOC(=O)c1c(-c2ccc(C)o2)csc1NC(=O)CN1CCCCC1	9.2	2.3	-3.9	54.3*	27.1	22.5
COc1ccc(CCN2C(=O)COc3ccccc3C2C(=O)Nc2c(C)cccc2C)cc1OC (stereo not given)	-1.3	/	/	-0.5	/	4.6
